# Results published in paper PMC8222333, “AsCas12a ultra nuclease facilitates the rapid generation of therapeutic cell medicines”.
# B1: AGGT (dsDNA)
# DNA 1: GCTATCTAGTGCTCAGTACGCACTGAGGTAGGAAACTTCTGGCAGGACCAGGTCATGAGATCGGAAGAGCACACGTCTGAACTCCAGTCA
# DNA 2: TGACTGGAGTTCAGACGTGTGCTCTTCCGATCTCATGACCTGGTCCTGCCAGAAGTTTCCTACCTCAGTGCGTACTGAGCACTAGATAGC
# RNA: AAUUUCUACUCUUGUAGAUAGGAAACUUCUGGCAGGACC
# B2: CCGG (dsDNA)
# DNA 1: GCTATCTAGTGCTCAGTACGCACTGCCGGAGGAAACTTCTGGCAGGACCAGGTCATGAGATCGGAAGAGCACACGTCTGAACTCCAGTCA
# DNA 2: TGACTGGAGTTCAGACGTGTGCTCTTCCGATCTCATGACCTGGTCCTGCCAGAAGTTTCCTCCGGCAGTGCGTACTGAGCACTAGATAGC
# RNA: AAUUUCUACUCUUGUAGAUAGGAAACUUCUGGCAGGACC
# B3: ATGA (dsDNA)
# DNA 1: GCTATCTAGTGCTCAGTACGCACTGATGAAGGAAACTTCTGGCAGGACCAGGTCATGAGATCGGAAGAGCACACGTCTGAACTCCAGTCA
# DNA 2: TGACTGGAGTTCAGACGTGTGCTCTTCCGATCTCATGACCTGGTCCTGCCAGAAGTTTCCTTCATCAGTGCGTACTGAGCACTAGATAGC
# RNA: AAUUUCUACUCUUGUAGAUAGGAAACUUCUGGCAGGACC
# B4: AGTA (dsDNA)
# DNA 1: GCTATCTAGTGCTCAGTACGCACTGAGTAAGGAAACTTCTGGCAGGACCAGGTCATGAGATCGGAAGAGCACACGTCTGAACTCCAGTCA
# DNA 2: TGACTGGAGTTCAGACGTGTGCTCTTCCGATCTCATGACCTGGTCCTGCCAGAAGTTTCCTTACTCAGTGCGTACTGAGCACTAGATAGC
# RNA: AAUUUCUACUCUUGUAGAUAGGAAACUUCUGGCAGGACC
# B5: CCTT (dsDNA)
# DNA 1: GCTATCTAGTGCTCAGTACGCACTGCCTTAGGAAACTTCTGGCAGGACCAGGTCATGAGATCGGAAGAGCACACGTCTGAACTCCAGTCA
# DNA 2: TGACTGGAGTTCAGACGTGTGCTCTTCCGATCTCATGACCTGGTCCTGCCAGAAGTTTCCTAAGGCAGTGCGTACTGAGCACTAGATAGC
# RNA: AAUUUCUACUCUUGUAGAUAGGAAACUUCUGGCAGGACC
# B6: ATAA (dsDNA)
# DNA 1: GCTATCTAGTGCTCAGTACGCACTGATAAAGGAAACTTCTGGCAGGACCAGGTCATGAGATCGGAAGAGCACACGTCTGAACTCCAGTCA
# DNA 2: TGACTGGAGTTCAGACGTGTGCTCTTCCGATCTCATGACCTGGTCCTGCCAGAAGTTTCCTTTATCAGTGCGTACTGAGCACTAGATAGC
# RNA: AAUUUCUACUCUUGUAGAUAGGAAACUUCUGGCAGGACC
# B7: CCCC (dsDNA)
# DNA 1: GCTATCTAGTGCTCAGTACGCACTGCCCCAGGAAACTTCTGGCAGGACCAGGTCATGAGATCGGAAGAGCACACGTCTGAACTCCAGTCA
# DNA 2: TGACTGGAGTTCAGACGTGTGCTCTTCCGATCTCATGACCTGGTCCTGCCAGAAGTTTCCTGGGGCAGTGCGTACTGAGCACTAGATAGC
# RNA: AAUUUCUACUCUUGUAGAUAGGAAACUUCUGGCAGGACC
# B8: AGTG (dsDNA)
# DNA 1: GCTATCTAGTGCTCAGTACGCACTGAGTGAGGAAACTTCTGGCAGGACCAGGTCATGAGATCGGAAGAGCACACGTCTGAACTCCAGTCA
# DNA 2: TGACTGGAGTTCAGACGTGTGCTCTTCCGATCTCATGACCTGGTCCTGCCAGAAGTTTCCTCACTCAGTGCGTACTGAGCACTAGATAGC
# RNA: AAUUUCUACUCUUGUAGAUAGGAAACUUCUGGCAGGACC
# B9: CCTA (dsDNA)
# DNA 1: GCTATCTAGTGCTCAGTACGCACTGCCTAAGGAAACTTCTGGCAGGACCAGGTCATGAGATCGGAAGAGCACACGTCTGAACTCCAGTCA
# DNA 2: TGACTGGAGTTCAGACGTGTGCTCTTCCGATCTCATGACCTGGTCCTGCCAGAAGTTTCCTTAGGCAGTGCGTACTGAGCACTAGATAGC
# RNA: AAUUUCUACUCUUGUAGAUAGGAAACUUCUGGCAGGACC
# B10: CGGG (dsDNA)
# DNA 1: GCTATCTAGTGCTCAGTACGCACTGCGGGAGGAAACTTCTGGCAGGACCAGGTCATGAGATCGGAAGAGCACACGTCTGAACTCCAGTCA
# DNA 2: TGACTGGAGTTCAGACGTGTGCTCTTCCGATCTCATGACCTGGTCCTGCCAGAAGTTTCCTCCCGCAGTGCGTACTGAGCACTAGATAGC
# RNA: AAUUUCUACUCUUGUAGAUAGGAAACUUCUGGCAGGACC
# B11: ATGT (dsDNA)
# DNA 1: GCTATCTAGTGCTCAGTACGCACTGATGTAGGAAACTTCTGGCAGGACCAGGTCATGAGATCGGAAGAGCACACGTCTGAACTCCAGTCA
# DNA 2: TGACTGGAGTTCAGACGTGTGCTCTTCCGATCTCATGACCTGGTCCTGCCAGAAGTTTCCTACATCAGTGCGTACTGAGCACTAGATAGC
# RNA: AAUUUCUACUCUUGUAGAUAGGAAACUUCUGGCAGGACC
# B12: AGTT (dsDNA)
# DNA 1: GCTATCTAGTGCTCAGTACGCACTGAGTTAGGAAACTTCTGGCAGGACCAGGTCATGAGATCGGAAGAGCACACGTCTGAACTCCAGTCA
# DNA 2: TGACTGGAGTTCAGACGTGTGCTCTTCCGATCTCATGACCTGGTCCTGCCAGAAGTTTCCTAACTCAGTGCGTACTGAGCACTAGATAGC
# RNA: AAUUUCUACUCUUGUAGAUAGGAAACUUCUGGCAGGACC
# B13: CCTG (dsDNA)
# DNA 1: GCTATCTAGTGCTCAGTACGCACTGCCTGAGGAAACTTCTGGCAGGACCAGGTCATGAGATCGGAAGAGCACACGTCTGAACTCCAGTCA
# DNA 2: TGACTGGAGTTCAGACGTGTGCTCTTCCGATCTCATGACCTGGTCCTGCCAGAAGTTTCCTCAGGCAGTGCGTACTGAGCACTAGATAGC
# RNA: AAUUUCUACUCUUGUAGAUAGGAAACUUCUGGCAGGACC
# B14: AGTC (dsDNA)
# DNA 1: GCTATCTAGTGCTCAGTACGCACTGAGTCAGGAAACTTCTGGCAGGACCAGGTCATGAGATCGGAAGAGCACACGTCTGAACTCCAGTCA
# DNA 2: TGACTGGAGTTCAGACGTGTGCTCTTCCGATCTCATGACCTGGTCCTGCCAGAAGTTTCCTGACTCAGTGCGTACTGAGCACTAGATAGC
# RNA: AAUUUCUACUCUUGUAGAUAGGAAACUUCUGGCAGGACC
# B15: CCTC (dsDNA)
# DNA 1: GCTATCTAGTGCTCAGTACGCACTGCCTCAGGAAACTTCTGGCAGGACCAGGTCATGAGATCGGAAGAGCACACGTCTGAACTCCAGTCA
# DNA 2: TGACTGGAGTTCAGACGTGTGCTCTTCCGATCTCATGACCTGGTCCTGCCAGAAGTTTCCTGAGGCAGTGCGTACTGAGCACTAGATAGC
# RNA: AAUUUCUACUCUUGUAGAUAGGAAACUUCUGGCAGGACC
# Target: dAsCas12a Ultra (Acidaminococcus sp., UniProt U2UMQ6 1-1307, M537R;F870L;D908A;E993A;D1235A)
# Experiment: Spec-seq (native PAGE EMSA with sequencing of bound and unbound); 25 mM Tris-HCl pH 7.4, 150 mM KCl, 5 mM MgCl2, 10% glycerol, 1 mM DTT, 40 ng/uL salmon sperm DNA; 400 nM Cas12a, 480 nM crRNA, 50 nM library, 37 C 1 h; native PAGE at room temperature; high values mean tight binding
# Conditions: protein: recombinant
row,Binder,binding signal
1,B1,-8.68 lnKA
2,B2,-8.87 lnKA
3,B3,-8.29 lnKA
4,B4,-8.43 lnKA
5,B5,-8.97 lnKA
6,B6,-8.76 lnKA
7,B7,-8.74 lnKA
8,B8,-8.77 lnKA
9,B9,-7.06 lnKA
10,B10,-8.98 lnKA
11,B11,-8.98 lnKA
12,B12,-8.9 lnKA
13,B13,-7.53 lnKA
14,B14,-8.75 lnKA
15,B15,-6.9 lnKA

# Target: dAsCas12a S542R (Acidaminococcus sp., UniProt U2UMQ6 1-1307, S542R;D908A;E993A;D1235A)
# Experiment: as above
# Conditions: protein: recombinant
row,Binder,binding signal
1,B1,-8.5 lnKA
2,B2,-8.41 lnKA
3,B3,-7.95 lnKA
4,B4,-7.93 lnKA
5,B5,-8.32 lnKA
6,B6,-8.17 lnKA
7,B7,-4.35 lnKA
8,B8,-8.41 lnKA
9,B9,-7.77 lnKA
10,B11,-8.67 lnKA
11,B12,-8.18 lnKA
12,B13,-8.1 lnKA
13,B14,-8.14 lnKA
14,B15,-7.68 lnKA

# Target: d-enCas12a (Acidaminococcus sp., UniProt U2UMQ6 1-1307, E174R;S542R;K548R;D908A;E993A;D1235A)
# Experiment: as above
# Conditions: protein: recombinant
row,Binder,binding signal
1,B1,-5.71 lnKA
2,B2,-6.11 lnKA
3,B3,-5.35 lnKA
4,B4,-2.11 lnKA
5,B5,-5.69 lnKA
6,B6,-5.28 lnKA
7,B7,-1.8 lnKA
8,B8,-3.79 lnKA
9,B9,-5.38 lnKA
10,B10,-6.24 lnKA
11,B11,-5.72 lnKA
12,B12,-4.88 lnKA
13,B13,-5.7 lnKA
14,B14,-2.3 lnKA
15,B15,-5.18 lnKA

# Target: d-enCas12a-Ultra (Acidaminococcus sp., UniProt U2UMQ6 1-1307, E174R;S542R;K548R;M537R;F870L;D908A;E993A;D1235A)
# Experiment: as above
# Conditions: protein: recombinant
row,Binder,binding signal
1,B1,-3.43 lnKA
2,B2,-3.44 lnKA
3,B3,-3.17 lnKA
4,B4,-0.526 lnKA
5,B5,-3.27 lnKA
6,B6,-3.12 lnKA
7,B7,-0.387 lnKA
8,B8,-1.18 lnKA
9,B9,-2.2 lnKA
10,B10,-3.42 lnKA
11,B11,-3.21 lnKA
12,B12,-1.91 lnKA
13,B13,-3.13 lnKA
14,B14,-0.544 lnKA
15,B15,-2.06 lnKA

# Target: dAsCas12a E174R (Acidaminococcus sp., UniProt U2UMQ6 1-1307, E174R;D908A;E993A;D1235A)
# Experiment: as above
# Conditions: protein: recombinant
row,Binder,binding signal
1,B3,-8.88 lnKA
2,B4,-8.14 lnKA
3,B5,-8.31 lnKA
4,B6,-8.75 lnKA
5,B7,-8.52 lnKA
6,B8,-8.75 lnKA
7,B9,-5.98 lnKA
8,B12,-8.38 lnKA
9,B13,-7.6 lnKA
10,B14,-8.31 lnKA
11,B15,-6.59 lnKA

# Target: dAsCas12a K548R (Acidaminococcus sp., UniProt U2UMQ6 1-1307, K548R;D908A;E993A;D1235A)
# Experiment: as above
# Conditions: protein: recombinant
row,Binder,binding signal
1,B4,-8.98 lnKA
2,B14,-7.9 lnKA
